From PubChem BioAssay (NCI)
The panel holds about 79,000 compounds, 15% with a hit somewhere; the sample as a whole holds those more often. Rule as the data show it: active = growth inhibition above about 70%; inactive = the rest.

Experiments:
[1] = NCI Yeast Anticancer Drug Screen. Data for the rad50 strain (AID 155);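 also: 0% = growth of vehicle-only cultures of the same strain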; settings: S. cerevisiae rad50 strain growth inhibition; at 50.0 µM; active compounds read high
Method in brief: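 Readout: growth inhibition relative to vehicle-treated cultures. Compound exposure was carried out in a genetically defined yeast strain deficient in DNA damage repair.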

[2] = NCI Yeast Anticancer Drug Screen. Data for the mec2-1 strain (AID 157); settings: S. cerevisiae mec2-1 strain, at 50.0 µM, active compounds read high
Method in brief: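 Cells of the genetically defined mec2-1 yeast strain are incubated with test compound. Inhibition of growth is calculated against vehicle-treated controls.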

[3] = NCI Yeast Anticancer Drug Screen. Data for the sgs1 mgt1 strain (AID 161);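 also: 0% = growth of cultures given vehicle only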; settings: S. cerevisiae sgs1 mgt1 strain, at 50.0 µM, active compounds read high
Method in brief: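 Inhibition of yeast growth, normalised to vehicle-treated controls, is reported for a strain bearing genetic alterations in DNA damage repair.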

[4] = NCI Yeast Anticancer Drug Screen. Data for the cln2 rad14 strain (AID 165);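 also: 0% = growth equal to vehicle treated cultures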; settings: S. cerevisiae cln2 rad14 strain, at 50.0 µM, active compounds read high
Method in brief: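 The screen exposed genetically defined yeast (cln2 rad14) to test compounds and scored growth inhibition relative to vehicle-treated controls.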

[5] = NCI Yeast Anticancer Drug Screen. Data for the bub3 strain (AID 167); settings: S. cerevisiae bub3 mutant strain, at 50.0 µM, active compounds read high
Method in brief: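 Readout: yeast growth inhibition, expressed relative to vehicle-only wells. The test organism is a mutant strain from a panel with lesions in DNA repair or checkpoint genes.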

[6] = NCI Yeast Anticancer Drug Screen. Data for the mlh1 rad18 strain (AID 175); settings: S. cerevisiae mlh1 rad18 strain growth inhibition; at 50.0 µM; active compounds read high
Method in brief: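 Compound-treated yeast growth, normalised to vehicle controls. Strain bears defined DNA repair mutations.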

Measured: growth inhibition

O=C(O)C1CCCN1Cc1cc2ccccc2c2ccccc12 (stereo unspecified)
inactive: [1] 11.2% | [2] -11.1% | [3] -25.9% | [4] 8.6% | [5] -3.3% | [6] 26.5%

CCC[C@H](C)[C@H]1NC(=O)[C@@H](NC(=O)[C@@H](CC(C)C)N(C)C(=O)C2CCCN2C(=O)[C@H](C)O)[C@@H](C)OC(=O)[C@H](CC(C)C)N(C)C(=O)[C@@H]2CCCN2C(=O)[C@H](CC(C)C)NC(=O)[C@@H](C)C(=O)[C@H](C(C)C)OC(=O)C[C@@H]1O (stereo partly specified)
inactive: [1] 21.2% | [2] 9.35% | [3] -5.9% | [4] 26.3% | [5] -20.9% | [6] -54%

Cc1cc(C)c(CC#N)s1
inactive: [1] -25.2% | [2] -12.1% | [3] -1.65% | [4] -52.6% | [5] -15.4% | [6] -22.3%

CCCCCN(CCCCC)CC(O)c1cccc2c1cc(Br)c1ccccc12 (stereo unspecified)
inactive: [1] 30.7% | [2] 1.55% | [3] 8.7% | [4] 8.45% | [5] 0.85% | [6] 14.7%

C1CCSCCCCSCCCCSCCCCSC1
inactive: [1] 20.4% | [2] 18% | [3] 23.4% | [4] 6.5% | [5] 16.9% | [6] 35.8%

c1cc(-c2cc(-c3cc(-c4ccncc4)n[nH]3)[nH]n2)ccn1
inactive: [1] 9.45% | [2] -2.6% | [3] 8.45% | [4] 3.3% | [5] -13.8% | [6] 4.6%

CCN(CC)c1ccc2cc(-c3nc4ccccc4[nH]3)c(=O)oc2c1
inactive: [1] 2% | [2] -5.3% | [3] 12.5% | [4] 3.15% | [5] 11.1% | [6] 2.55%

NC(C(=O)O)C(SCc1ccccc1)c1cccc(O)c1 (stereo unspecified)
inactive: [1] -3.2% | [2] 14.3% | [3] 18.7% | [4] -26.4% | [5] -1.3% | [6] -0.7%

CCOC(=O)C1=NN(c2ccccc2)C(=O)/C1=C\N1C(=S)NC(=O)/C1=C\c1cccc([N+](=O)[O-])c1
inactive: [1] 11.2% | [2] -11.6% | [3] 1.25% | [4] 31.3% | [5] -4.8% | [6] -4.8%

CC(C)(C(N)=O)c1ccccc1
inactive: [1] -28.1% | [2] -3.85% | [3] 16.6% | [4] -28.4% | [5] -1.55% | [6] -5.05%

Cc1ccc(C2CC(c3ccc([N+](=O)[O-])cc3)=Nc3ccccc3S2)cc1 (stereo unspecified)
inactive: [1] 6.4% | [2] -1.75% | [3] 15.1% | [4] 14.7% | [5] 20.5% | [6] 8.6%

Nc1nc(-c2ccccc2)nc2nc[nH]c12
inactive: [1] 8.75% | [2] -3.9% | [3] -20.3% | [4] -2.2% | [5] 0.85% | [6] 5.85%

COc1cc([C@@H]2c3cc4c(cc3[C@@H](Nc3ccc(NC(=O)c5cc(NC(=O)c6cc([N+](=O)[O-])cn6C)cn5C)cc3)[C@H]3COC(=O)[C@H]23)OCO4)cc(OC)c1O
inactive: [1] 34% | [2] 31.6% | [3] 34% | [4] 9.2% | [5] 16.4% | [6] 6.45%

COc1ccc(C(C)(O)c2cc3ccccc3n2S(=O)(=O)c2ccccc2)cc1 (stereo unspecified)
inactive: [1] -8.95% | [2] -12.3% | [3] -0.9% | [4] -14.3% | [5] 0.75% | [6] 18.4%

COC(=O)C(=O)CC(=O)CCn1ncc(Cl)c(Cl)c1=O
inactive: [1] -14.3% | [2] -25.4% | [3] -1.3% | [4] 6.45% | [5] -13.6% | [6] -17.7%

CC(CCC(=O)O)[C@H]1CCC2[C@H]3C(CC(=O)[C@@]21C)[C@@]1(C)CCC(O)C[C@H]1C[C@@H]3O (stereo partly specified)
inactive: [1] -7.75% | [2] -7.7% | [3] 5.9% | [4] -29.4% | [5] -17.1% | [6] -11.7%

CN1CCN(CCCN2CC(=O)N3Cc4ccccc4CN3C(=O)C2)CC1
inactive: [1] -26.6% | [2] -1.35% | [3] -9.45% | [4] 1% | [5] 5.15% | [6] -3%

O=[N+]([O-])c1ccc(N=Nc2c(O)[nH]c3ccc(Br)cc23)cc1
inactive: [1] 22.4% | [2] -20.2% | [3] 14.3% | [4] 10.8% | [5] -15.4% | [6] 15.3%

N#CCOc1ccc(Cl)cc1
inactive: [1] -10.7% | [2] -16.2% | [3] -13.1% | [4] -53.2% | [5] 1.8% | [6] -3.65%

Nc1ncnc2c1ncn2C1OC(C(=O)OCCO)C(O)C1O (stereo unspecified)
inactive: [1] -16.6% | [2] -19.8% | [3] -12.6% | [4] -12.2% | [5] -11.2% | [6] -22.9%

CC1(C)NC(=S)N(O)C1(C)C
inactive: [1] 0.1% | [2] -5.65% | [3] -19.8% | [4] -11.9% | [5] 10.8% | [6] -4.8%

Cc1c(Cl)cccc1NC(=O)OCCCc1ccccc1
inactive: [1] 1.5% | [2] 10.2% | [3] 15.6% | [4] -9.45% | [5] 9.35% | [6] 10.2%

S=C1N(c2ccc(Br)cc2)C2=Nc3ccccc3SC(=C2N=Nc2ccccc2)N1c1ccc(Cl)cc1
inactive: [1] -13.6% | [2] 20.9% | [3] -8.8% | [4] 14.5% | [5] -1.15% | [6] -3%

CNC1C(=O)C(C)C(O)(C(CC(C)C(O)/C=C/C=C/CNC(=O)C(C)(C)C(O)\C(C)=C/C=C\C=C\Cc2cnc(C)o2)OC)C12C(=O)OC2COC (stereo unspecified) (tested in a mixture with another compound)
inactive: [1] 2.6% | [2] -22.1% | [3] -7.75% | [4] 2.95% | [5] 12.9% | [6] 6.35%

CC[n+]1ccnc2ccccc21
inactive: [1] -11.6% | [2] -8% | [3] -1.35% | [4] -7.9% | [5] 11.6% | [6] 14%

CC1(C)c2ccccc2-c2nc3ccccc3nc2C1O (stereo unspecified)
inactive: [1] 4.65% | [2] 18.8% | [3] -8% | [4] -14% | [5] 1.95% | [6] -9.7%

CNCSc1ccccc1
inactive: [1] -6.6% | [2] -19.9% | [3] -1.75% | [4] -11.6% | [5] -30.1% | [6] -1.45%

O=C(Nc1ccc(F)cc1)C(=O)C(C1OC(=O)c2ccccc21)[N+](=O)[O-] (stereo unspecified)
inactive: [1] 14.9% | [2] 6.15% | [3] 8.7% | [4] 14.1% | [5] 10.8% | [6] 15.8%

Cc1ccc([N+](=O)[O-])cc1NC(=O)C(=O)Cc1occc(=O)c1O
inactive: [1] -12.6% | [2] -6% | [3] 0.65% | [4] -3.45% | [5] -8.85% | [6] -6.95%

O=C1c2sccc2[C@H](NC(=O)C(F)(F)F)[C@@H]1Cl
inactive: [1] 4.5% | [2] 3.45% | [3] 1.1% | [4] 25.1% | [5] 7.25% | [6] 18.6%

CCOC(=O)/C(=C/c1ccc(N(CCC#N)CCC#N)cc1C)NC(=O)/C=C/c1ccccc1
inactive: [1] -2.25% | [2] -5.85% | [3] -16.2% | [4] -20.6% | [5] -25.4% | [6] -9.65%

Nc1ccc(C2NC(=O)Cc3c2ccc2ccccc32)cc1 (stereo unspecified)
inactive: [1] 9.8% | [2] 9.7% | [3] 7.45% | [4] -43.4% | [5] 10.3% | [6] 13.6%

Cc1cc(=O)[nH]c2c(C)cccc12
inactive: [1] 4% | [2] 28.2% | [3] 11.8% | [4] -4.5% | [5] -0.4% | [6] 16.6%

CCOc1ccc(NC(=O)C2=C(C)NC(C)=C(C(=O)Nc3ccc(OCC)cc3)C2c2ccc(O)c(OC)c2)cc1
inactive: [1] -17.4% | [2] 3% | [3] -14.8% | [4] -16.4% | [5] 16% | [6] -8.1%

C=C(Cl)Cc1c(O)c2c(c(O)c1CC(=C)Cl)C(=O)c1ccccc1C2=O
inactive: [1] -39.2% | [2] -42.7% | [3] -50% | [4] 1.8% | [5] -18.1% | [6] -33.5%

CC(=O)c1c(C)c([N+](=O)[O-])c(C)c([N+](=O)[O-])c1C
inactive: [1] 2.1% | [2] 11.9% | [3] -8.9% | [4] -94.8% | [5] 23.4% | [6] 7.3%

COC(=O)c1cc(Cl)c(C(=O)OC)cc1Cl
inactive: [1] 4.1% | [2] 3% | [3] 3.85% | [4] 0.6% | [5] 7.4% | [6] 8.6%

CC(C)(C)N=c1n(C(C)(C)C)oc(=O)n1C(C)(C)C
inactive: [1] -11.8% | [2] -34% | [3] -25.1% | [4] -2.95% | [5] -27.9% | [6] -11.9%

CCCCCCCCCCCCCCCCSc1ccc2ccccc2c1
inactive: [1] 37.9% | [2] -13.8% | [3] 41.3% | [4] -7.5% | [5] -3.45% | [6] 0.2%

CCOC(=O)C(Cl)Cc1ccccc1 (stereo unspecified)
inactive: [1] 4.75% | [2] 13.4% | [3] 13.4% | [4] 5.45% | [5] -5.15% | [6] 1.9%

O=C(CCCCCCCCC(=O)OCc1ccccc1)OCc1ccccc1
inactive: [1] 19.2% | [2] 2.55% | [3] 3.85% | [4] -24.2% | [5] 11.2% | [6] 41%
